Screening results (PubChem)
KB-3-1 tox: kills parental KB-3-1 adenocarcinoma cells | KB-3-1 viability, CellTiter-Glo ATP luminescence, 72 h | Potency, µM (highest dose often 46.1 µM), usual class: cytotoxic | actives 1.4% (n = 400,000); also: % is scaled to controls: 0 for no effect and ±100 for the full control effect; nearly all actives have a fitted effect of over 60% in size
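Parental KB-3-1 viability, qHTS format: 72 h compound exposure, 37 °C; CellTiter-Glo; media-only wells and DMSO plates as controls; concentration-effect fits on corrected data.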
HepG2 tox: HepG2 cytotoxicity, counter-screen for TGF-b inhibitors | HepG2 CAGA-GFP viability, ATP luminescence, 18 h | Potency, µM (series often up to 46.1 µM), without a hit: at the top dose activity change, negative = cytotoxicity, usual class: cytotoxic | actives 0.76% (n = 410,000)
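CellTiter-Glo luminescence gave cytotoxicity after 18 hours at 37 degrees C. The cells were HepG2 CAGA-GFP in 1% FBS DMEM, stimulated with 500 pg/mL TGF-beta after compound addition. %Activity was normalised to no-cell wells (complete cell-killing) and DMSO (no toxicity), and curves were fitted and classified.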
TGFb SMAD3 inh: blocks TGF-b signaling; HepG2 CAGA-GFP TGF-b/SMAD3 reporter, GFP fluorescence, 18 h; TGF-beta stimulated, 500 pg/mL final; Potency, µM (series often up to 46.1 µM), for inactives: at the highest dose activity, negative = inhibition, usual class: inhibitors; AID 588855; actives 1.2% (n = 410,000); also: % is scaled to controls: 0 for no effect and ±100 for the full control effect; nearly all actives have a fitted effect of over 65% in size
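First, reporter cells (HEPG2 CAGA-GFP) rested 2 h at 37 degrees C. Next, compounds were pinned in and TGF-beta added to 500 pg/mL final. After 18 h, GFP was imaged per cell and summed per well.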
ATXN viability: viability counter-screen for ATXN expression inhibitors; S2 cells (HEK-293 line with an ATXN2-luciferase reporter) viability, CellTiter-Fluor protease fluorescence, 24 h; Potency, µM (highest dose often 56.7 µM), actives largely listed as cytotoxic; actives 0.49% (n = 400,000); AID 651635; also: nearly all actives have a fitted effect of over 40% in size
ATXN2 expr inh: reduces ATXN2 reporter expression in HEK-293 cells; HEK-293 ATXN2-luciferase reporter, luminescence, 24 h; actives 0.72% (n = 360,000); Potency, µM (series often up to 57 µM), for inactives: at the top dose activity change, negative = inhibition, usual class: inhibitors; also: % is scaled to controls: 0 for no effect and ±100 for the full control effect; nearly all actives have a fitted effect of over 55% in size
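qHTS (up to 57 uM final) was run with 24 h compound exposure of reporter cells at 37 °C. Each well was multiplexed: SteadyGlo luminescence measured ATXN2-luciferase expression after a fluorogenic Gly-Phe-AFC viability readout (25 uM final).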
KB-V1 MDR tox: kills drug-selected multidrug resistant KB-V1 cells | Potency, µM (titrated, usually from 46.1 µM), usual class: cytotoxic | KB-V1 MDR cells viability, CellTiter-Glo, 72 h | actives 3.4% (n = 400,000); also: % is scaled to controls: 0 for no effect and ±100 for the full control effect; nearly all actives have a fitted effect of over 60% in size
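Readout: CellTiter-Glo luminescence, 10 min after addition. Cells: KB-V1 MDR subline, 72 h at 37 degrees C with compound. Analysis: corrected, normalized data fitted to concentration-effect curves.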
Active calls of the source: *. Only some compounds are listed: those with a hit (about 5.9% of all), similar ones and a draw of the others. Calls follow the shape of the dose curve; as a rule, active = well fitted curve in the direction sought with a large enough effect; inconclusive = small, poorly fitted or top-dose-only effect, or another doubt; inactive = no such curve, though single readings can be large; an effect the other way counts as inactive or inconclusive. Potency is read from the fitted curve at half-maximal effect.

What do the screens show for `Nc1[nH]c(C(=O)c2ccccc2)c(-c2ccc(Cl)cc2Cl)c1C(=O)NCCc1c[nH]c2ccccc12`?
KB-3-1 tox: inactive; ATXN viability: inconclusive; ATXN2 expr inh: inconclusive; KB-V1 MDR tox: inactive

How did CCc1nc2c(OCc3ccc(OC)cc3)cccn2c1N(C)C(=O)c1ccncc1 do in these assays?
KB-3-1 tox: inactive; HepG2 tox: 2%; TGFb SMAD3 inh: 29%; ATXN viability: inactive; ATXN2 expr inh: 17%; KB-V1 MDR tox: inconclusive

Results for COCCNC(=O)c1cnn(-c2ccc(C)cc2C)c1C1CCN(C(=O)OC(C)(C)C)CC1 ?
KB-3-1 tox: inactive; HepG2 tox: -19%; TGFb SMAD3 inh: -2%; ATXN viability: inconclusive; ATXN2 expr inh: -6%; KB-V1 MDR tox: inactive

Results for COC1C(CO)OC(n2c3c(Cl)cccc3c3c4c(c5c6cccc(Cl)c6[nH]c5c32)C(=O)NC4=O)C(O)C1O (centres undefined) ?
KB-3-1 tox: 8.2µM*; HepG2 tox: -46%; TGFb SMAD3 inh: inconclusive; ATXN viability: inconclusive; ATXN2 expr inh: inconclusive; KB-V1 MDR tox: inactive

What do the screens show for `COCCNC(=O)CSc1nc2ccc(N3CCOCC3)cc2c(=O)n1CCc1ccccc1`?
KB-3-1 tox: inactive; HepG2 tox: -3%; TGFb SMAD3 inh: 4%; ATXN viability: inactive; ATXN2 expr inh: 3%; KB-V1 MDR tox: inactive

How did CCOc1ccc(CCNC(=O)CCCc2nnc3n(CC)c(=O)c4sccc4n23)cc1 do in these assays?
HepG2 tox: -5%; TGFb SMAD3 inh: inconclusive

How did CCOC(=O)COc1ccc(/C=C(\C#N)c2nc3ccc(C)cc3[nH]2)cc1OC do in these assays?
KB-3-1 tox: 18µM*; HepG2 tox: -61%; TGFb SMAD3 inh: inconclusive; ATXN viability: inactive; ATXN2 expr inh: -7%; KB-V1 MDR tox: inconclusive

How did CC1CCN(S(=O)(=O)N2CCC(C(=O)NCc3cccs3)CC2)CC1 do in these assays?
KB-3-1 tox: inactive; HepG2 tox: 0%; TGFb SMAD3 inh: -19%; ATXN viability: inconclusive; ATXN2 expr inh: -6%; KB-V1 MDR tox: 18µM*

Results for O=C(CN1CCN(CC(=O)Nc2ccccc2F)CC1)Nc1ccc(Cl)c(C(F)(F)F)c1 ?
KB-3-1 tox: inactive; HepG2 tox: -66%; TGFb SMAD3 inh: -10%; ATXN viability: inconclusive; ATXN2 expr inh: inconclusive; KB-V1 MDR tox: inactive

What do the screens show for `COc1ccc(NC(=O)c2cc(C(C)C)on2)cc1OC`?
KB-3-1 tox: inactive; HepG2 tox: 5%; TGFb SMAD3 inh: 7%; ATXN viability: inactive; ATXN2 expr inh: 33%; KB-V1 MDR tox: 21µM*

What do the screens show for `Cc1cccc(C)c1NC(=O)Nc1nc(C(N)c2ccccc2Cl)cs1` (centres undefined)?
KB-3-1 tox: inactive; HepG2 tox: -7%; TGFb SMAD3 inh: -5%; ATXN viability: inconclusive; ATXN2 expr inh: -2%; KB-V1 MDR tox: inactive

Results for COc1cc(NC(=O)c2cccnc2Sc2ccc(Cl)cc2)cc(OC)c1OC ?
KB-3-1 tox: inactive; HepG2 tox: -29%; TGFb SMAD3 inh: 4%; ATXN viability: inactive; ATXN2 expr inh: -12%; KB-V1 MDR tox: 5.2µM*

What do the screens show for `CN(Cc1ccc(Cl)cc1)C(CCc1ccccc1)C(=O)NC1CCCCC1` (centres undefined)?
KB-3-1 tox: inactive; HepG2 tox: -25%; TGFb SMAD3 inh: inconclusive; ATXN viability: inactive; ATXN2 expr inh: -14%; KB-V1 MDR tox: inactive

Results for Cc1cc(OCC(=O)NCCc2nc3ccccc3[nH]2)cc(C)c1Cl ?
HepG2 tox: -45%; TGFb SMAD3 inh: 20µM*

Results for CCOC(=O)COc1ccc(-c2nnn(CC(=O)Nc3ccccc3)n2)cc1 ?
KB-3-1 tox: inactive; HepG2 tox: -46%; TGFb SMAD3 inh: inconclusive; ATXN viability: inconclusive; ATXN2 expr inh: 8%; KB-V1 MDR tox: inactive

How did CCCCCOC(=O)c1[nH]c2c(c1C)C(=O)C(C(=O)OC)C(C)C2 (centres undefined) do in these assays?
KB-3-1 tox: inconclusive; HepG2 tox: -4%; TGFb SMAD3 inh: inconclusive; ATXN viability: inactive; ATXN2 expr inh: 32%; KB-V1 MDR tox: 18µM*

How did COc1ccc(OC)c(NC(=O)c2nc(S(=O)(=O)Cc3ccc(F)cc3)ncc2Cl)c1 do in these assays?
HepG2 tox: 8.9µM*; TGFb SMAD3 inh: 6.3µM*

How did CCc1nc2ccc(C(=O)Nc3ccc(OC)c(OC)c3)cn2c1N(C)CCC(C)C do in these assays?
KB-3-1 tox: inactive; HepG2 tox: 20µM*; TGFb SMAD3 inh: 14µM*; ATXN2 expr inh: inconclusive; KB-V1 MDR tox: inactive

What do the screens show for `Nc1nc(=O)n([C@@H]2O[C@H](CO)[C@@H](O)[C@@H]2F)cc1I`?
ATXN viability: inactive; ATXN2 expr inh: -4%

Results for Cc1ccc2c(c1)c1c3n2CCN(C(=O)Cn2c(-c4ccccc4)noc2=O)C3CCC1 (centres undefined) ?
KB-3-1 tox: inactive; HepG2 tox: -11%; TGFb SMAD3 inh: -11%; ATXN viability: inactive; ATXN2 expr inh: -7%; KB-V1 MDR tox: 4.1µM*

Results for COc1cc(C=C2C(=O)C=CC2=O)ccc1O ?
KB-3-1 tox: 21µM*; ATXN2 expr inh: 13µM*; KB-V1 MDR tox: inactive

What do the screens show for `CCOC(=O)c1c(NC(=O)Cc2ccccc2)sc2c1CCN(CC)C2`?
KB-3-1 tox: inactive; HepG2 tox: -23%; TGFb SMAD3 inh: -21%; ATXN viability: inactive; ATXN2 expr inh: -13%; KB-V1 MDR tox: inactive

Results for Cc1ccc(N2CCN(c3cc(C)nc4c(-c5ccc(Cl)cc5)c(C)nn34)CC2C)cc1 (centres undefined) ?
HepG2 tox: -11%; TGFb SMAD3 inh: 3%

How did Cc1ccc2c(c1)C(c1ccc(F)cc1)N(C(=O)C(C)C)CC(=O)N2 (centres undefined) do in these assays?
KB-3-1 tox: inactive; HepG2 tox: -4%; TGFb SMAD3 inh: -5%; ATXN viability: inactive; ATXN2 expr inh: inconclusive; KB-V1 MDR tox: inactive

How did NC(=O)Nc1ccc(C(=O)OCC(=O)Nc2cccc(S(=O)(=O)NC3=NCCCCC3)c2)cc1 do in these assays?
KB-3-1 tox: inactive; HepG2 tox: 0%; TGFb SMAD3 inh: 1%; ATXN viability: inactive; KB-V1 MDR tox: inactive
